A short description of assay [1]: rapamycin-like changes in RPL19A-GFP expression – cell-based, S. cerevisiae, multiplex flow cytometry, primary screen (AID 1862; in the data active means percent of DMSO control GFP below about 86%;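 further: lower values mimic rapamycin by blocking the RPL19A rise seen in DMSO cells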). Conditions: S. cerevisiae RPL19A-GFP strain, flow cytometry fluorescence, 3 h; at 10 µM; stronger effect = lower value.
A short description of assay [2]: TOR pathway GLN3 branch reporter MEP2-GFP changes – S. cerevisiae, multiplex flow cytometry, primary screen (AID 1867;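 active means GFP response, as percent of the DMSO control, above the screen-wide mean plus 3 SD, about 139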;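 further: median GFP channel fluorescence of barcode-gated MEP2-GFP cells measured by flow cytometry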). The following applies: S. cerevisiae MEP2-GFP strain, 3 h, at 10 µM, stronger effect = higher value, 100% means same as DMSO wells.
Assay [3] in a line: TOR pathway RTG branch CIT2 reporter changes – S. cerevisiae, GFP fusion, multiplex flow cytometry, primary screen (AID 1870;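 active means percent response above a set limit, the screen-wide mean plus 3 SD, cut at about 130% in these data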;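 further: barcoded CIT2-GFP strain pooled with four other GFP strains with rapamycin as positive control; median GFP fluorescence per well over plate mean of DMSO wells so 100% = DMSO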). Conditions: S. cerevisiae CIT2-GFP expression, 3 h, at 10 µM, stronger effect = higher value.
The nature of assay [4]: TOR pathway LAP4-GFP level changes – S. cerevisiae, multiplex flow cytometry, primary screen (AID 1873;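 active means GFP signal, as percent of the solvent control, above the screen mean plus 3 SD, about 149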). Conditions: S. cerevisiae LAP4-GFP expression, 3 h, at 10 µM, stronger effect = higher value.
The nature of assay [5]: yeast AGP1-GFP level changes, GLN3 branch – cell-based, multiplex flow cytometry, S. cerevisiae, primary screen (AID 1887;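 active means GFP signal above the screen-wide mean plus 3 SD, that is over about 124.5% of the solvent control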;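 further: AGP1-GFP fusion strain of S. cerevisiae within a five-strain barcoded multiplex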). The following applies: 3 h, at 10 µM, stronger effect = higher value.
The nature of assay [6]: reduced mouse 2C T cell binding to pMHC/ICAM-1 vesicles – MLPCN validation set, flow cytometry, LFA-1/ICAM-1 modulator project, pilot screen (AID 2523;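 active means response below a set limit, under 55% cells CD8-positive and vesicle-bound, and CD8 cells' 90th-percentile brightness under 279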;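 on vesicle binding response: mean PE anti-B7-1 fluorescence of CD8+ cells relative to row control; 100% = QL9-loaded vesicles with DMSO vehicle in the same plate row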). Conditions: 2C mouse CD8+ T cells, at 7 µM, stronger effect = lower value; double positive events: measured here: CD8+/vesicle+ event percentage.
The target of assay [7] is Integrin beta-1 (Homo sapiens) + Integrin alpha-4 (Homo sapiens) (UniProt P13612+P05556). The experiment in a line: alpha4beta1 integrin LIBS antibody binding reduction – U937 cells, HUTS-21 mAb, flow cytometry, validation set, VLA-4 allosteric modulator project, pilot screen (AID 2674;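 active means inhibition above 50%, about 3 SD of the validation set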;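 further: antibody binding induced by the VLA-4 ligand LDV present at three times its Kd; 0% = LDV ligand with antibody and no compound and 100% = antibody without LDV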). Conditions: HUTS-21 LIBS mAb binding, at 6.7 µM, stronger effect = higher value, binding induced by LDV ligand.

The nature of assay [8]: calorie-restriction mimetic ROS inhibitors, yeast – validation compound set, pilot screen (AID 2706;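 active means superoxide response below 65% of plate, a cut near 3 SD across the whole screen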;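 further: yeast exposed to compound for one week at 30 degrees C before staining; 100% = mean of all compound wells on the same plate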). Conditions: S. cerevisiae aging, superoxide DHE fluorescence; at 10 µM, stronger effect = lower value.
The target of assay [9] is Beta-adrenergic receptor kinase 1 (Homo sapiens) (UniProt P25098). The experiment in a line: GRK2 binders displacing RNA aptamer, biochemical, validation, human GRK2, bead flow cytometry (AID 488806;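 active means aptamer binding inhibition above 30%, about 3 SD of noise from non-fluorescent compounds; inactive means inhibition at or below 30%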). Conditions: bead-bound GRK2, FAM-aptamer displacement, at 10 µM, stronger effect = higher value.
The target in assay [10] is AP-2 complex subunit beta (Homo sapiens) (UniProt P63010). The experiment in a line: beta-arrestin/AP2 interaction blockers – biochemical, validation set, GST-AP2 beads, flow cytometry, pilot screen (AID 504541).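 Further: AP2 carries R879A mutation and is captured from E. coli lysate; bead-bound FITC arrestin peptide fluorescence measuring arrestin peptide binding to AP2; 0% = DMSO wells and 100% = excess unlabeled arrestin peptide control.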 Conditions: FITC arrestin peptide, at 10 µM, stronger effect = higher value, AP2 beta2 appendage fragment, R879A mutant.
The nature of assay [11]: cytosolic pH regulators acting via V-ATPase – S. cerevisiae, pHLuorin, HTS validation (AID 504600; in the data active means response above about 15%;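 further: plate controls were DMSO for no effect and reference compound for full effect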). The following applies: V-ATPase proton transport, at 10 µM, stronger effect = higher value.
For assay [12], the system named is anti-desmoglein-3 scFv antibody binding to human DSG3. The experiment in a line: blockers of pathogenic pemphigus antibody–desmoglein-3 binding – biochemical, validation compound set, bead-based, flow cytometry, pilot screen (AID 588368;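 active means binding below the plate cutoff, the plate median minus 3 SD, with a reading above zero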;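 further: signal is the median channel fluorescence of bead-bound GFP antibody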). Conditions: Protein G beads, DSG3-Fc, scFv-GFP binding, at 10 µM, stronger effect = lower value.
Assay [13] is described as follows: Nile Red efflux blockade in pump-expressing yeast – validation compound set, multiplex, phenotypic, pilot screen (AID 588506;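 active means efflux inhibition above 0.42, the validation set average plus 4 SD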;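 further: Nile Red retained in cells so higher fluorescence means more efflux inhibition; 0 = negative control wells and 1 = enniatin B 25 µM full block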). Conditions: S. cerevisiae pump-expressing triplex, Nile Red efflux flow cytometry; at 10 µM; stronger effect = higher value; the pumps come from Candida albicans.
Assay [14] concerns the target ATP-binding cassette sub-family B member 6 (Homo sapiens) (UniProt Q9NP58). The experiment in a line: blockers of ABCB6-driven porphyrin uptake – K562-ABCB6 cells, flow cytometry, validation set, pilot screen (AID 588550;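 active means inhibition above the screen-wide mean plus 3 SD, about 51%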;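 further: 0% = DMSO wells and 100% = benzethonium chloride 70 µM positive control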). The following applies: K562-ABCB6 porphyrin accumulation, 1 h, at 10 µM, stronger effect = higher value.
The nature of assay [15]: AML differentiation inducers, ER-HoxA9 marrow cells – cell-based, GFP/MAC1 double positive, flow cytometry, validation set, primary screen (AID 588685;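 active means differentiation response of at least 50%, scaled between solvent and reference control, from cells with both markers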;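 further: compound exposure lasts four days before antibody staining and flow analysis; 0% = DMSO wells and 100% = 5 µM fulvestrant positive control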). The following applies: stronger effect = higher value, normalized: vehicle 0, fulvestrant 100.

Five compounds from PubChem BioAssay can be followed below.

Records with an inconclusive call do not appear. The source made the active and inactive calls.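 How the source made its calls, unless noted: active means inhibition above 54%, about 3 SD of non-fluorescent compounds; inactive means the rest.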

Chain of Beta-adrenergic receptor kinase 1 (Homo sapiens) (P25098 whole entry, looked up): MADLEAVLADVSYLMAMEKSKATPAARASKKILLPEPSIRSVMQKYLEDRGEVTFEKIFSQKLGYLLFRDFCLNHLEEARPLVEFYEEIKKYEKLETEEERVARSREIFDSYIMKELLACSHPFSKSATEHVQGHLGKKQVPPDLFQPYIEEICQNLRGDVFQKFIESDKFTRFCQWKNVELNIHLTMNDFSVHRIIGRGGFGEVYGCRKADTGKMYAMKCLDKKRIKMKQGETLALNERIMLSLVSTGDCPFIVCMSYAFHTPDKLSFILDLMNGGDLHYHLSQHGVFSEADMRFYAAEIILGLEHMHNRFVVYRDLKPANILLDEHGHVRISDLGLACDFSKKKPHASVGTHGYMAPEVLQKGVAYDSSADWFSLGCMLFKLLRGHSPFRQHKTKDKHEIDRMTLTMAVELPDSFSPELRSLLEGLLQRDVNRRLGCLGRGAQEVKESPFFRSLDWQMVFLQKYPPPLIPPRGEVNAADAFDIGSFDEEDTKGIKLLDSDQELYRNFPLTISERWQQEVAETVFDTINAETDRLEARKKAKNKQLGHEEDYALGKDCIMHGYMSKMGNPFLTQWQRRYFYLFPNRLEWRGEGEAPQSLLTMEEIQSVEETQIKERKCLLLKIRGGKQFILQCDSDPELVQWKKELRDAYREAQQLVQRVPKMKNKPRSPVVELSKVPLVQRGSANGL
Chain of Integrin beta-1 (Homo sapiens) + Integrin alpha-4 (Homo sapiens) (P05556 whole entry, looked up): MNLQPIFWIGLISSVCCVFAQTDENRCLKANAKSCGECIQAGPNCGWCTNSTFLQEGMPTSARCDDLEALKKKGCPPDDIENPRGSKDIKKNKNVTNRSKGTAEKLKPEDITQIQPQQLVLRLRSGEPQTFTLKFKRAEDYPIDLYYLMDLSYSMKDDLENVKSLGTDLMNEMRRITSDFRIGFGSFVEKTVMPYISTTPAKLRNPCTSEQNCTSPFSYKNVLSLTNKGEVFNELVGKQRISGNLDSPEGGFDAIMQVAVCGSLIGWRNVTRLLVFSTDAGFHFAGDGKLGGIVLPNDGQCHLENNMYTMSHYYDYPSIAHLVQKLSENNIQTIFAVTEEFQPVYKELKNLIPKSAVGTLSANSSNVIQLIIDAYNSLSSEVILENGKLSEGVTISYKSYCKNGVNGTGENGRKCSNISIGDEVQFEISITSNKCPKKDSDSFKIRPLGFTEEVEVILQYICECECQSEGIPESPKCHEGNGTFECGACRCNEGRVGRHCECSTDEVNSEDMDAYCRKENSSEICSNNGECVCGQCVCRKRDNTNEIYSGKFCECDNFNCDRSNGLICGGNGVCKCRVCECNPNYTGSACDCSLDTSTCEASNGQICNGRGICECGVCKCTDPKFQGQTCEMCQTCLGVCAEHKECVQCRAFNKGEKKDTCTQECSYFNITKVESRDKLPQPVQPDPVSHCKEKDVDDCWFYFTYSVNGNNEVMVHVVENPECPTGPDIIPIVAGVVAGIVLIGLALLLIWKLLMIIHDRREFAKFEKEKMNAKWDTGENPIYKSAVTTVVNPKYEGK
Chain of Integrin beta-1 (Homo sapiens) + Integrin alpha-4 (Homo sapiens) (P13612 whole entry, looked up): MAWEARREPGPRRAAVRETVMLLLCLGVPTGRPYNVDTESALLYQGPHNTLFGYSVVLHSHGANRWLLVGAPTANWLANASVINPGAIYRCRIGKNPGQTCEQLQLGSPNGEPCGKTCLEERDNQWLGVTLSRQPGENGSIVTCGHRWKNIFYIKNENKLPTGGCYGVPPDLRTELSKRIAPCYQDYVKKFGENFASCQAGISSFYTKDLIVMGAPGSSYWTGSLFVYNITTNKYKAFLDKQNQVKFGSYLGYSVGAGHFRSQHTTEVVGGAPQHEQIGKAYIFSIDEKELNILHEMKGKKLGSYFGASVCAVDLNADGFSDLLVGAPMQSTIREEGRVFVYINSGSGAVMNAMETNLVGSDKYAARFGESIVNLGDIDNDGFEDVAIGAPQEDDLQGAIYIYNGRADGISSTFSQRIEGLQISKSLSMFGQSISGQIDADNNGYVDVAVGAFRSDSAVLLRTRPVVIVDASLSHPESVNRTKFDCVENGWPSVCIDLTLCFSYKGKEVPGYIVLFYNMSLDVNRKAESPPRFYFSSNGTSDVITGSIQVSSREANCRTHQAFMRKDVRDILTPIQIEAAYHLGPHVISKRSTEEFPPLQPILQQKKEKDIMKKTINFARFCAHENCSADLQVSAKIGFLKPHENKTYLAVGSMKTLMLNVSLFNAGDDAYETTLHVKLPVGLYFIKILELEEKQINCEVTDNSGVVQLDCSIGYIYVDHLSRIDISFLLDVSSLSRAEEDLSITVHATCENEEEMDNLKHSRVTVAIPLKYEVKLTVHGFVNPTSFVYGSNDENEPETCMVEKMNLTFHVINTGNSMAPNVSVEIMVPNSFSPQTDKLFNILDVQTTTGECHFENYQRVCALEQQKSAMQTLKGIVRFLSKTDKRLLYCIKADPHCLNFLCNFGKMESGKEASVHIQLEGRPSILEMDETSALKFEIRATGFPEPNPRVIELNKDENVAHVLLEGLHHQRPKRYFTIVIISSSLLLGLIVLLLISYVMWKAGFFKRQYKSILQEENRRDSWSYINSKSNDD
Chain of ATP-binding cassette sub-family B member 6 (Homo sapiens) (Q9NP58 whole entry, looked up): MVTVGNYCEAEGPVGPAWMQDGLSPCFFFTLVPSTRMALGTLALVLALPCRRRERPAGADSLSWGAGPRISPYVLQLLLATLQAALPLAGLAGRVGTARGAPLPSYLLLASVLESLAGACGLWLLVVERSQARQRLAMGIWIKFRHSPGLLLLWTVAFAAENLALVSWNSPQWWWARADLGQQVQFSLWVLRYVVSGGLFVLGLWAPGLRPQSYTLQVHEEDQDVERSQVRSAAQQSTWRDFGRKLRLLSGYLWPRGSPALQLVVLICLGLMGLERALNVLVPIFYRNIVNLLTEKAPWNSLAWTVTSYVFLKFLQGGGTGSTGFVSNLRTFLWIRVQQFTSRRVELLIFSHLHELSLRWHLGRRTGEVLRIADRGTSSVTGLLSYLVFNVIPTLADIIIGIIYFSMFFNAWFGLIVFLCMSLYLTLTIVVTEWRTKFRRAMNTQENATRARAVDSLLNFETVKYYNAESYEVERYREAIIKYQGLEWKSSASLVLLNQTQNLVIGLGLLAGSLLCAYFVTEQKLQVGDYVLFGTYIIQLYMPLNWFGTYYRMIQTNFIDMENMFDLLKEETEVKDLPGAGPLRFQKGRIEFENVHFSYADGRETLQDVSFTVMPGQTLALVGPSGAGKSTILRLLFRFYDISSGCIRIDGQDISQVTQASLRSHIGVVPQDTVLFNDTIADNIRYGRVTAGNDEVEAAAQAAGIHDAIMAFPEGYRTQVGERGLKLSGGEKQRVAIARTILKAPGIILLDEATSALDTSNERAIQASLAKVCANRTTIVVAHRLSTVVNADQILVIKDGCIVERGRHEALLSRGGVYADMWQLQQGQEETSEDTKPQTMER
Chain of AP-2 complex subunit beta (Homo sapiens) (P63010 whole entry, looked up, the tested form may be a part, one chain of several): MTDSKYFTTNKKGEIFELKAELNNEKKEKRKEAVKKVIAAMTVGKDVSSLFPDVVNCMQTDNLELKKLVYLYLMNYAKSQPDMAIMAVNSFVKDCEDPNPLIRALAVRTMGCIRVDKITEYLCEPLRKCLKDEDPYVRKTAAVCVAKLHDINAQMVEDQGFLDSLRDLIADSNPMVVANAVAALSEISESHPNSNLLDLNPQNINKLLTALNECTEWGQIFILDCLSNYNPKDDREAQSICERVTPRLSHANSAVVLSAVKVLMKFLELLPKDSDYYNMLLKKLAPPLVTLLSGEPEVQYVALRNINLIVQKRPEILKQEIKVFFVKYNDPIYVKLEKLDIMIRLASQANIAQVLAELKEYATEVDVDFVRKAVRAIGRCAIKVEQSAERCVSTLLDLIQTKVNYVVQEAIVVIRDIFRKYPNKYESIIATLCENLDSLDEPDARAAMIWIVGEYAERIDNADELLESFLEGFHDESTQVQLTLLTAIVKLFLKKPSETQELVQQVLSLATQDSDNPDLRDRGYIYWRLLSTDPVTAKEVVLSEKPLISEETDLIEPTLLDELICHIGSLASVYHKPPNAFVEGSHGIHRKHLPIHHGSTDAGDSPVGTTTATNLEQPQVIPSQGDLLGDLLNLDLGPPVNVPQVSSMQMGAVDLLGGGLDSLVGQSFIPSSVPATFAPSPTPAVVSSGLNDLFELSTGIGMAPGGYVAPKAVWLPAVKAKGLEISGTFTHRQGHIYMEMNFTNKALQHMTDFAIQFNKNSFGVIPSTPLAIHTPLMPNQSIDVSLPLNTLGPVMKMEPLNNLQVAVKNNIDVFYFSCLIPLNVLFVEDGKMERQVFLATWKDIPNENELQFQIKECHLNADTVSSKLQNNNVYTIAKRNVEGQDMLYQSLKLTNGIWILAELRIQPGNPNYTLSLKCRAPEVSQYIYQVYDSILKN

With `COc1ccc2oc(=O)c(-c3nc(C)cs3)cc2c1`, the percent of DMSO control GFP in assay [1] was 98% (inactive). Moreover, the GFP response vs DMSO in assay [2] is 101% (inactive); in assay [4] it was 106% (inactive). In addition, the percent response of DMSO control in assay [3] is 96.9% (inactive). The GFP response, % of DMSO in [5] was 88.2% (inactive). Further, the double positive events in assay [6] was found to be 54.8%. The vesicle binding response in assay [6] was 204% (inactive). Further, the values for the inhibition in assay [7], in [10] and in assay [14] were 9.09% (inactive), -7.03% (inactive) and 7% (inactive), respectively. For the same compound, the superoxide response (% of plate) in assay [8] was 89.3% (inactive). Besides, the aptamer binding inhibition in [9] is 6% (inactive). In [11], the response was -3.63% (inactive). Also, the binding (% of control) in assay [12] is 92.6% (inactive). Also, in [13], the efflux inhibition (fraction of control) is -0.05 (inactive). Moreover, in [15], the differentiation response is -1.82% (inactive).

Consider `C/C(=N/N1CCN(Cc2cccc3ccccc23)CC1)c1cccnc1`, for which the percent of DMSO control GFP in assay [1] was 101% (inactive). For the same compound, the GFP response vs DMSO was 102% (inactive) in assay [2] and 99.4% (inactive) in [4]. Besides, the percent response of DMSO control in assay [3] was 98.8% (inactive). Further, the GFP response, % of DMSO in assay [5] was 96.6% (inactive). In assay [6], the double positive events was 58.2%. Besides, the vesicle binding response in assay [6] is 182% (inactive). Further, the inhibition is -1.17% (inactive) in assay [7], 6.25% (inactive) in [10] and 5% (inactive) in [14]. In addition, the superoxide response (% of plate) in assay [8] is 102% (inactive). In assay [9], the aptamer binding inhibition was 1% (inactive). Further, the response in assay [11] is -3.49% (inactive). Further, the binding (% of control) in assay [12] is 100% (inactive). Also, in [13], the efflux inhibition (fraction of control) is 0.25 (inactive). The differentiation response in assay [15] was 9.49% (inactive).

For the compound `CC(O)Cn1cnc2c1c(=O)n(C)c(=O)n2C` (stereo not given), the percent of DMSO control GFP in assay [1] is 95.1% (inactive). Moreover, the GFP response vs DMSO in assay [2] is 93.8% (inactive); in assay [4], 94.3% (inactive). Also, the percent response of DMSO control in assay [3] is 111% (inactive). In addition, the GFP response, % of DMSO in [5] is 98.7% (inactive). This compound gave a double positive events in assay [6] of 50%. In addition, the vesicle binding response in assay [6] was 150% (inactive). For the same compound, the inhibition in assay [7] is 4.42% (inactive); in assay [10], -14.4% (inactive); in assay [14], 4% (inactive). In addition, the superoxide response (% of plate) in [8] is 105% (inactive). Moreover, in assay [9], the aptamer binding inhibition is 0% (inactive). Besides, the response in [11] was 0.41% (inactive). Further, in assay [12], the binding (% of control) was 101% (inactive). The efflux inhibition (fraction of control) in assay [13] is -0.24 (inactive). In assay [15], the differentiation response is -14.7% (inactive).

As for `CCCOc1ccc(-c2cc(C(=O)NCC3CCCO3)c3ccccc3n2)cc1` (stereo not given), the percent of DMSO control GFP in assay [1] was 99.5% (inactive). Besides, the values for the GFP response vs DMSO in assay [2] and in [4] were 102% (inactive) and 105% (inactive), respectively. Besides, in assay [3], the percent response of DMSO control is 91% (inactive). Further, the GFP response, % of DMSO in [5] was 84.4% (inactive). This compound also displayed a double positive events in assay [6] of 55.9%. In addition, in [6], the vesicle binding response was 199% (inactive). Also, the inhibition in assay [7] was 13.8% (inactive); in [10], -3.49% (inactive); in assay [14], 12% (inactive). Moreover, in [8], the superoxide response (% of plate) was 91.2% (inactive). Moreover, in assay [9], the aptamer binding inhibition is 1% (inactive). Besides, in assay [11], the response was 6.44% (inactive). In addition, the binding (% of control) in assay [12] is 97.3% (inactive). In addition, in assay [13], the efflux inhibition (fraction of control) is 0.18 (inactive). In addition, the differentiation response in assay [15] is 7.87% (inactive).

As for `CCOC(=O)c1ccc2[nH]c(C)c(CCC(C)=O)c(=O)c2c1`, the percent of DMSO control GFP in [1] was 102% (inactive). In addition, the GFP response vs DMSO is 98.9% (inactive) in assay [2] and 88.3% (inactive) in [4]. For the same compound, the percent response of DMSO control in assay [3] is 109% (inactive). Besides, in assay [5], the GFP response, % of DMSO is 97.9% (inactive). Besides, the double positive events in assay [6] was found to be 57.1%. The vesicle binding response in assay [6] was 228% (inactive). For the same compound, the inhibition is 0.69% (inactive) in assay [7], 1.85% (inactive) in assay [10] and 6% (inactive) in assay [14]. Besides, the superoxide response (% of plate) in assay [8] is 91.5% (inactive). Also, the aptamer binding inhibition in assay [9] is 1% (inactive). Further, the response in [11] was 6.01% (inactive). In addition, the binding (% of control) in assay [12] is 108% (inactive). For the same compound, the efflux inhibition (fraction of control) in assay [13] was -0.12 (inactive). For the same compound, in [15], the differentiation response was -11.5% (inactive).
